PubChem BioAssay (NCI)
This is part of a sample that, as a whole, favours compounds with a hit. Of some 83,000 tested, about 20% had one in any assay.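 Plates (96-well) were seeded with cells, treated with compound at one concentration, and incubated for 48 hours before percent growth was determined.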 A number with no mark means an inactive call. The source made the active and inactive calls. Rule for the calls: active = growth percent below 10; inactive = the rest.

Tests used:
Test in all cases: NCI-60 one-dose screen, 48 h (100 = growth as untreated, 0 = no growth, -100 = all killed)
Conditions in all cases: 10 µM unless noted
DU-145 prostate = tested on: DU-145 prostate
K-562 leukemia = tested on: K-562 leukemia
MALME-3M melanoma = tested on: MALME-3M melanoma
MDA-MB-231 breast = tested on: MDA-MB-231 breast
RXF 393 renal = tested on: RXF 393 renal
SF-268 CNS = tested on: SF-268 CNS
SF-295 CNS = tested on: SF-295 CNS
SF-539 CNS = tested on: SF-539 CNS
UACC-257 melanoma = tested on: UACC-257 melanoma
M14 melanoma = tested on: M14 melanoma

| SMILES | growth (DU-145 prostate) | growth (K-562 leukemia) | growth (MALME-3M melanoma) | growth (MDA-MB-231 breast) | growth (RXF 393 renal) | growth (SF-268 CNS) | growth (SF-295 CNS) | growth (SF-539 CNS) | growth (UACC-257 melanoma) | growth (M14 melanoma) |
| --- | --- | --- | --- | --- | --- | --- | --- | --- | --- | --- |
| COc1cc(NCCCCCN=C(N)NC(N)=NC(C)C)c2ncccc2c1 | 104% | 26.1% | -19.2% (active) | 22% | 131% | 29% | 98.3% | 44.9% | -8.06% (active) | 67.7% |
| Nc1c(C(=O)Nc2ccccc2)sc2nc3c(cc12)CN(CCc1ccccc1)CC3 | 98.3% | 82.2% | 95.7% | 90.4% | 121% | 93.2% | 103% | 95.3% | 110% | 108% |
| CN1CCN(Cc2ccc(NC(=O)c3[nH]ncc3Nc3ncnc4c3CCC4)cc2)CC1 | 5.56% (active) | 6.23% (active) | 4.81% (active) | -11.8% (active) | -49.7% (active) | 4.07% (active) | 31.2% | -37.8% (active) | 37.7% | 21.7% |
| Cn1c2ccccc2c2c3c(c4c5ccccc5n(CCCCCC#N)c4c21)C(=O)N(O)C3=O | 16.3% | 16.2% | 28.6% | 27.9% | -21.8% (active) | 12.2% | 9.59% (active) | -33% (active) | 15.6% | 1.43% (active) |
| COCCOC(=O)C1=C(C)NC(=S)NC1c1ccc2c(c1)OCO2 (stereo not given) | 108% | 91.8% | 108% | 105% | 101% | 97.4% | 105% | 99.2% | 90.2% | 104% |
| c1ccc(CSc2ncnc3nc[nH]c23)nc1 | 113% | 96.7% | 103% | 97.6% | 119% | 109% | 104% | 99.5% | 120% | 101% |
| Cn1c2ccccc2c2c3c(c4c5ccccc5[nH]c4c21)C(=O)N(N)C3=O | 57.4% | 49.7% | 69.2% | 82.9% | 67.9% | 45.8% | 27.1% | 20.2% | 76.8% | 37.2% |
| COc1cc(-c2nc3ccccc3s2)ccc1NC(=O)COc1ccc(Cl)cc1 | 82.1% | 74.9% | 48.3% | 45.9% | 66.3% | 29.4% | 29% | 26.7% | 85.3% | 60% |
| COc1ccc(OCC(=O)Nc2ccc(-c3nc4ccccc4s3)cc2C)cc1 | 110% | 59.5% | 100% | 85.7% | 115% | 94.3% | 99.8% | 89.6% | 109% | 89.9% |
| CN(CC(=O)N(Cc1ccc(C2CCCCC2)cc1)c1ccc(C(=O)NO)cc1)S(=O)(=O)c1c(F)c(F)c(F)c(F)c1F | 78.3% | 20.6% | 86.4% | 40.3% | 71.2% | 87% | 108% | 92.7% | 102% | 67.9% |
| CCCCCCCCCCCCCCCC(=O)OCC1OC(n2cnc3c(=S)nc(N)[nH]c32)C(OC(=O)CCCCCCCCCCCCCCC)C1OC(=O)CCCCCCCCCCCCCCC (stereo not given) | 39.8% | 15.9% | 82.6% | 47.4% | 164% | 67.2% | 21.1% | 79.9% | 88.7% | 34.1% |
| COc1ccc(C/C(C)=C(\c2ccc(OCCN3CCCCCC3)cc2)c2ccc(OC(=O)C3CCCCC3)cc2)cc1 | 72.4% | 9.51% (active) | 66% | 67.6% | 60.4% | 64.2% | 86.1% | 74.7% | 77.5% | 73.1% |
| COC1=CC(=O)C(OC)=C(OC)C1=O | 106% | 63.9% | 92.1% | 86% | 111% | 94.3% | 99.3% | 90.7% | 107% | 93.2% |
| CCOC(=S)SCc1ccc(Cl)cc1 | 106% | 110% | 107% | 85.4% | 87.6% | 106% | 89.4% | 114% | 100% | 99.1% |
| CCN(CC)CCCNc1cc(OC)cc2nc3cc(Cl)ccc3nc12 | 0.94% (active) | -56.5% (active) | -84.7% (active) | -25.9% (active) | -10.9% (active) | -35.5% (active) | 18.1% | -77.6% (active) | -79.7% (active) | -94.2% (active) |
| CCCCCCCCCCCCCCCCCCNC(=O)[C@H]1CSC(c2ccc(OC)c(F)c2)N1 (stereo not given in full) | 67.1% | 0.509% (active) | -57.4% (active) | -42.8% (active) | -34% (active) | -61% (active) | 87.5% | -15.1% (active) | 70.3% | -76.7% (active) |
| C=C1CC2(OC1=O)C(=O)N(CCCCCCCCCCCCN1C(=O)C3(CC(=C)C(=O)O3)c3ccccc31)c1ccccc12 (stereo not given) | 98.7% | 6.7% (active) | 75.5% | 55.8% | 52.8% | 93% | 97.6% | 87.3% | 94.9% | 79.4% |
| CSc1nc2sc3c(c2c(=O)n1-c1ccc(C(C)C)cc1)CCC(=O)C3 | 40.5% | 2.37% (active) | 2.52% (active) | -17.1% (active) | -2.94% (active) | 18.9% | 4.21% (active) | -22.1% (active) | 84.7% | 10.1% |
| Cc1ccc2c(c1)O/C(=C\c1cccc(OCC(=O)c3ccccc3)c1)C2=O | 103% | 93.4% | 94.7% | 79% | 80% | 103% | 89.4% | 105% | 93.6% | 98.9% |
| COc1ccc(C2c3ccc4ccccc4c3Oc3ncnc(N)c32)cc1 (stereo not given) | 102% | 41.2% | 93.1% | 64.8% | 85.5% | 86.2% | 87% | 88.2% | 98.5% | 83% |
| CC[C@@H](C)OC(=O)c1nn(C(C)=O)c2ccccc12 | 107% | 112% | 109% | 98.8% | 99.4% | 104% | 93.1% | 105% | 101% | 102% |
| C=C1CC2(OC1=O)C(=O)N(CCCCCCCN1C(=O)C3(CC(=C)C(=O)O3)c3ccccc31)c1ccccc12 (stereo not given) | 58.2% | 5% (active) | -61.4% (active) | -9.65% (active) | -32.8% (active) | 60.3% | 82.6% | 16.9% | 65% | 36.5% |
| COc1nc2c(cc1S(=O)(=O)c1ccccc1)CCc1c-2cnn1-c1ccc(Cl)cc1 | 110% | 97.2% | 96.8% | 95.3% | 96.2% | 104% | 88.3% | 100% | 106% | 97.5% |
| COc1ccc(C(=O)COc2ccc(/C=C3\Oc4ccc(Cl)cc4C3=O)cc2)cc1 | 107% | 16.7% | 115% | 86.8% | 101% | 108% | 92.7% | 86.3% | 89.9% | 104% |
| S=c1[nH]nc(CSc2ncnc3c2c(-c2ccccc2)cn3-c2ccc(Cl)cc2)o1 | 106% | 92.3% | 98.5% | 94.3% | 125% | 97.5% | 102% | 94.7% | 105% | 100% |
| O=C1/C(=C\c2cn(C(=O)c3ccc(Cl)cc3)c3ccccc23)c2ccccc2N1c1c(Cl)cccc1Cl | 120% | 115% | 106% | 103% | 151% | 99.9% | 127% | 104% | 123% | 104% |
